Screening data (PubChem)
Shiga toxin inh: inhibitors of Shiga toxin in Vero cells; Vero cells, Shiga toxin protein synthesis inhibition reporter; inhibition, % at 38.7 µM; 9.2% of 290,000 active; in the data active = inhibition mostly above about 28%, no sharp cut-off; inactive = mostly below about 43%
LASV entry inh: inhibitors of Lassa virus binding or cell entry | Potency, µM (doses to about 37.9 µM), hits mostly inhibitors | Lassa virus pseudotype entry inhibition, cell reporter | 1.2% of 300,000 active; calls by dose curve; tested in HEK293 cells; note: nearly all actives have a fitted effect of over 50% in size
FMDV antiviral: foot and mouth disease virus antiviral activity. Potency, µM (highest dose often 57.9 µM), hits mostly inhibitors. FMDV antiviral cell-based qHTS. 1.2% of 410,000 active; calls by dose curve; tested in HEK293T cells; note: read-out not given here; nearly all actives have a fitted effect of over 45% in size
Marburg entry inh: Marburg virus entry inhibition. Marburg virus pseudotyped entry inhibition, cell reporter. AID 540276. Potency, µM (titrated, usually from 37.8 µM), hits mostly inhibitors. 1.8% of 300,000 active; calls by dose curve; tested in HEK293 cells
HCV inh: inhibitors of hepatitis C virus infection | Huh7.5.1 HCVcc-Cre infection, luciferase reporter, 44 h | Potency, µM (titrated, usually from 41.8 µM), hits mostly inhibitors | 3.4% of 340,000 active; active = well fitted inhibition curve with a large enough effect; inconclusive = small, poorly fitted or top-dose-only effect, or another doubt; inactive = no such curve, though single readings can be large or run the other way
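Antiviral activity was scored by luciferase reporter output from cells infected with HCVcc-Cre (~0.5 moi) in presence of compound, 44 h infection period, cells seeded 1,000/well 4 h prior.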
Cycloheximide cs: affects cycloheximide protein synthesis inhibition readout, counter-screen | 12% of 300,000 active | max response, % | cell reporter, cycloheximide protein synthesis inhibition counterscreen | AID 2314; in the data active = max response mostly above about 13%, no sharp cut-off; inactive = mostly below about 14%; note: read at 38.3 µM for the half of the compounds with a filed dose
Hits are given with their value; – = inactive; ? = inconclusive; · = no result shown; + = active, no number. An excerpt weighted towards active compounds, which were near 13% of everything screened.

SMILES	Shiga toxin inh	LASV entry inh	FMDV antiviral	Marburg entry inh	HCV inh	Cycloheximide cs
COc1cccc(-c2ncn(CCc3ccccc3OC)c2C(C)C)c1	·	·	31.6µM	·	·	·
Cc1ccc(O)c(NC(=O)CCC2CCCCC2)c1	138	–	–	–	–	34
CSc1ccccc1OCc1cc(C(=O)N(C)Cc2cc(C)[nH]n2)no1	–	?	–	–	–	28
NC(Cc1cc(O)c(O)cc1O)C(=O)O (stereo not given)	·	?	·	4µM	–	·
CC(=O)c1ccc(OCc2cc(=O)n3ccsc3n2)cc1	63	–	–	?	?	38
Cc1nc(N2CCN(Cc3ccccc3)CC2)nc2c1CCC2	–	–	–	?	?	–
CN(C(=O)CN1C(=O)S/C(=C\c2cccc(Cl)c2)C1=O)C1CCS(=O)(=O)C1 (stereo not given)	–	·	–	·	–	–
Cn1nnc(NC(=O)c2ccc3ccccc3c2)n1	+	–	–	?	–	30.2
CCCCc1c(C)c2ccc(OCC(C)=O)cc2oc1=O	100.0	–	–	–	–	30.1
COc1ccccc1NC(=S)NCCSc1ccc(Cl)cc1	–	–	–	?	–	–
Cc1cccc(N2CCN(C(=O)CCNS(=O)(=O)c3ccc4c(c3)CCC(=O)N4)CC2)c1C	–	6.5µM	–	?	?	–
CN1CCN(S(=O)(=O)c2cccc(C(=O)Nc3cc(C(N)=O)cc(C(N)=O)c3)c2)CC1	–	–	–	–	–	–
Cc1nn(C(=O)CCCC(=O)NCc2ccccc2)c2ccccc12	–	·	–	·	22.4µM	–
Cc1ccc(-n2ncc3c(NCc4ccccn4)ncnc32)c(C)c1	–	–	–	?	–	–
COc1cccc(Nc2ncnc3sccc23)c1	130	?	–	–	–	23
O=C(Nc1nc2c(ccc3ccccc32)s1)c1ccco1	101.8	?	–	14.6µM	25.1µM	46.9
COc1ccccc1NC(=O)CNC(=O)c1ccccc1	–	–	–	–	–	–
Cc1cccc(CSCc2ccc(C(=O)NC(C)C)o2)c1	–	·	?	·	12.6µM	–
COc1ccc(OCCN(C)CC(=O)Nc2c(C)cccc2C)cc1	–	–	–	–	–	–
O=C(CSc1ccc(Cl)cc1)N1N=CCC1c1ccccc1 (stereo not given)	72.6	–	–	–	–	–
c1ccc(-n2c(-c3ccncc3)nnc2N2CCOCC2)cc1	–	–	–	–	–	–
O=C(Nc1ccc2ccccc2c1)c1cccc([N+](=O)[O-])c1	74	?	–	?	–	20
C=C(C)C(=O)N1CC2(CC(c3cccc(NC(=O)/C(C)=C\C)c3)=NO2)C[C@H]1C(N)=O (stereo not given in full)	–	·	–	·	–	–
C=CCn1c(C)nnc1SCC(=O)c1[nH]c(C)c(C(C)=O)c1C	–	–	–	–	–	–
CC/C(=N\NC(=S)Nc1cc(C)ccc1C)c1ccc(OC(F)F)cc1	–	?	–	–	13µM	–
SMILES	Shiga toxin inh	LASV entry inh	FMDV antiviral	Marburg entry inh	HCV inh	Cycloheximide cs
COc1ccc(C(=O)NCc2ccccc2)cc1S(=O)(=O)N1CCCc2ccccc21	–	?	–	–	11µM	–
COc1ccc(OCC(=O)NCCS(=O)(=O)N2CCN(c3cccc(Cl)c3)CC2)cc1	·	–	–	·	·	·
O=C(COc1ccc(Cl)cc1Cl)N/N=C/c1ccc[nH]1	35	·	–	·	6.3µM	44
Cc1cccc(Cn2c(SCCN3CCCCC3)nc3c2c(=O)[nH]c(=O)n3C)c1	–	·	–	·	–	–
Cc1ccc(C(=O)Nc2ccccc2C(=O)NCc2ccccc2)cc1	–	–	–	–	?	–
Cc1cc(C(=O)NCc2ccco2)c2cc(F)ccc2n1	–	–	–	–	–	–
CN(C)CCNC(=O)c1cc2cc(Br)ccc2oc1=O	–	–	–	–	–	–
COc1ccc(C(=O)Nc2ccccc2C(=O)NC(C(=O)NCc2ccco2)C(C)C)cc1 (stereo not given)	–	–	–	–	–	–
CN1C(=O)c2ccc(NC(=O)c3ccc(Cl)cc3Cl)cc2C1=O	–	·	–	·	–	22
CCn1ncc([C@@H]2C[C@H]3CN(Cc4ccccc4C)C(=O)[C@]34CCCN24)c1C	–	·	–	·	–	–
c1ccc(-c2csc(Nc3ccccn3)n2)cc1	82	?	–	?	–	60
CCOC(=O)c1sc2ccccc2c1S(=O)(=O)N1CCN(c2ccccc2F)CC1	·	–	–	·	·	·
CCCOc1cccc(-c2nnc(N)s2)c1	44	–	–	?	–	22
NC(Cc1ccc(O)c(O)c1)C(=O)O (stereo not given)	·	·	–	·	·	·
CN1CCCN(S(=O)(=O)c2ccccc2)c2nc3ccccc3nc21	·	–	–	–	–	·
CCOc1cccc2c1OC1(C)CC2NC(=O)N1Cc1ccccc1 (stereo not given)	–	·	–	·	–	–
CCOC(=O)Cn1c(=NC(=O)c2cccs2)sc2cc(C(=O)OC)ccc21	72	?	–	?	–	44
CCOC(=O)CC(NC(=O)c1ccco1)c1ccc(C)cc1 (stereo not given)	–	–	–	–	–	–
CCOC(=O)COc1ccc2c(c1)c(C(C)=O)c(C)n2-c1ccccc1	–	?	–	–	–	–
Cc1cc(C(=O)Nc2cccc(C)c2C)n(-c2ccccc2)n1	51.4	?	–	–	–	23.8
O=C(c1ccc(-n2cccn2)cc1)N1CCc2ccccc2C1	–	–	–	–	–	24
Cc1ccc(C)c(NC(=O)CN(C)C(=O)Cc2ccc(Cl)cc2Cl)c1	–	?	–	?	?	–
Cc1nn(CC(=O)N2CCN(c3ccccc3)CC2)c(C)c1[N+](=O)[O-]	–	–	–	–	–	–
COc1ccc(-c2cn3c(C)c(C(=O)NC(C)(C)C)sc3n2)cc1	41	·	–	·	?	30
CCN(C(=O)COC(=O)c1cc(-c2cccs2)nc2ccccc12)C1CCS(=O)(=O)C1 (stereo not given)	–	–	–	–	11.2µM	–
SMILES	Shiga toxin inh	LASV entry inh	FMDV antiviral	Marburg entry inh	HCV inh	Cycloheximide cs
O=C(Nc1ccccc1Cl)c1csc(-c2cccnc2)n1	41	·	–	·	?	29
COc1ccc(CC2NCC(O)C2OC(C)=O)cc1 (stereo not given)	·	·	?	·	0.56µM	·
Cc1nn(-c2ccccc2)c(N)c1C(c1ccc(C(C)C)cc1)c1c(C)nn(-c2ccccc2)c1N	–	?	–	?	–	–
CN(C)N1C(=O)c2c(Cl)c(Cl)c(Cl)c(Cl)c2C1=O	·	–	–	?	–	·
CCN(CC(=O)NCc1cccs1)S(=O)(=O)c1ccc(C(C)C)cc1	–	?	–	–	–	–
C/C(=N\Nc1nncc2ccccc12)c1ccc(OCC(=O)N(C)C)cc1	138	–	–	–	–	44
CC1N(C)c2cc(NC(=O)c3ccco3)ccc2C1(C)C (stereo not given)	74	?	–	?	–	44
C/C(CC(=O)Nc1ccc([N+](=O)[O-])cc1)=N/NC(=O)C1C2CCCCC21 (stereo not given)	–	–	–	–	–	19
Cc1ccc(/C=N/NC(=O)c2nnn(-c3nonc3N)c2CNc2ccccc2)cc1	–	·	–	·	?	–
CCN(CC)C(=O)c1ccc(-c2ccccc2)cc1	+	–	–	?	–	16.2
CC1(c2ccc(OC(F)F)cc2)NC(=O)N(CC(=O)Nc2ccc(Cl)cc2F)C1=O (stereo not given)	–	–	–	–	?	12.7
COc1cc(/C=N/n2c(-c3ccccc3)n[nH]c2=S)cc(OC)c1OC	–	?	–	?	–	–
